Inconclusive results are not listed. A call without a number means that no potency is given here. A number with no mark means an inactive call. Calls of active or inactive are those of the source. The call rests on the fitted dose curve; in most records, active means well fitted cell-killing curve with a large enough effect; inconclusive means small, poorly fitted or top-dose-only effect; inactive means flat fitted curve, though single readings scatter.
Tests used:
[1] = Cellular viability qHTS for adrenocortical cancer (ACC) cell line NCI-H295R (AID 1963990); further: nearly all actives have a fitted effect of over 60% in size
Summary of the method: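 Adrenocortical carcinoma cells, suspended at 300 000 cells/mL in serum-free DMEM plus ITS, rested overnight before pin transfer of compound. After two days' incubation, ATP-dependent luminescence was recorded and curve-fitted.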

[2] = Cellular viability qHTS for adrenocortical cancer (ACC) cell line SW-13 (AID 1963989); settings: SW-13 ACC cells viability, CellTiter-Glo, 48 h; activity (max response): hits give low values; further: nearly all actives have a fitted effect of over 65% in size;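 on activity (max response): cells grown in serum-free medium with ITS supplement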
Summary of the method: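 IC50 and maximal-response values come from four-parameter logistic fits of titration data. SW-13 cells in serum-free medium received compounds (up to 46 uM final) for 48 h before CellTiter-Glo luminescence.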
Potency means the concentration at half of the fitted maximal effect.

| Compound | Potency [1] | Potency [2] | activity (max response) [2] [%] |
| --- | --- | --- | --- |
| CC#C[C@]1(O)CC[C@H]2[C@@H]3C[C@H](C)C4=CC(=O)CC[C@]4(C)[C@H]3CC[C@@]21C | 8.2 µM (active) |  |  |
| CC(C)[C@]12O[C@H]1[C@@H]1O[C@@]13[C@@]1(C)CCC4=C(COC4=O)[C@@H]1C[C@@H]1O[C@@]13C2=O | 0.631 µM (active) | 0.141 µM (active) |  |
| CC(N[C@H]1C[C@@H]1c1ccccc1)c1ccc2c(c1)OCCO2 (stereo partly drawn) | inactive |  |  |
| CC(=O)N1N=C(c2ccc(N)cc2)c2cc3c(cc2C[C@H]1C)OCO3 | inactive |  | -25.9 |
| CC(=O)[C@H]1CC[C@H]2[C@@H]3CC[C@H]4C[C@H](O)CC[C@]4(C)[C@H]3C(=O)C[C@]12C | inactive |  |  |
| Cn1c(CCCCCCC(=O)NO)nc2cc(N(CCCl)CCCl)ccc21 | 8.91 µM (active) |  |  |
| CN1C(=O)CN=C(c2ccccc2)c2cc(Cl)ccc21 | inactive |  | 0.469 |
| CCCCC/C=C\C/C=C\C/C=C\C/C=C\CCCC(=O)NCC(=O)O | inactive |  |  |
| COc1ccc2c(C(=O)c3ccc(Cl)cc3)c(C)n(CC(=O)O)c2c1 | inactive |  | 8.1 |
| O=C(CBr)N1CC([N+](=O)[O-])([N+](=O)[O-])C1 | inactive |  | 7.48 |
| CCC1(CCC(C)C)C(=O)NC(=O)NC1=O | inactive |  |  |
| N#CC(C#N)=Cc1ccc(O)c(O)c1 | inactive |  | 13.2 |
| CCc1cc2c(s1)-n1c(C)nnc1CN=C2c1ccccc1Cl | inactive |  | 12.2 |
| COc1ccc2[nH]cc(CCN(C(C)C)C(C)C)c2c1 | inactive |  | -8.69 |
| CC(C)(NC(=O)O[C@@H]1CN2CCC1CC2)c1csc(-c2ccc(F)cc2)n1 | inactive |  |  |
